Values joined by “and” are separate entries in the source; they are usually repeats but may differ in a detail not shown here. Identical values can stand only once. Inconclusive results are not listed. Active and inactive are the calls of the source. Calls come from the whole dose curve.
Test: qHTS assay for small molecule agonists of the p53 signaling pathway - cell viability (AID 651633); note: nearly all actives have a fitted effect of over 30% in size;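 for activity change, negative = cytotoxicity: p53RE-bla HCT reporter cells with a stable beta-lactamase p53 reporter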
Conditions: p53RE-bla HCT-116 viability, ATP luminescence, 16 h; series mostly up to 83.3 µM; activity change, negative = cytotoxicity: at the top concentration
Excerpt: National Center for Advancing Translational Sciences [NCATS]
NIH Chemical Genomics Center [NCGC]
U.S. Environmental Protection Agency [EPA]
National Institutes of Environmental Health Sciences [NIEHS]
National Toxicology Program [NTP]
U.S. Food and Drug Administration [FDA]
p53, a tumor suppressor protein, is activated following cellular insult, including DNA damage and other cellular stresses. The activation of p53 regulates cell fate by inducing DNA repair, cell cycle arrest, apoptosis, or cellular senescence. The activation of p53, therefore, is a good indicator of DNA damage and other cellular stresses. […] The activation of the reporter gene under culture conditions can be detected by fluorescence intensity. This cell line was used to screen the Tox21 compound library in a 1536-well plate format and to identify agonists that activate the p53 signaling pathway.
Tox21 Assay Protocol Summary:
The p53RE-bla cells were dispensed at 4,000 cells/5 ul/well in 1536-well black wall/clear bottom plates using a Multidrop dispenser. After the assay plates were incubated at a 37 C/5% CO2 incubator for 5 hours, 23 nL of compounds dissolved in DMSO, positive controls or DMSO only was transferred to the assay plate by a pin tool. The plates were incubated at 37 C for 16 hours. After 1 uL of LiveBLAzerTM B/G FRET substrate was added using a Flying Reagent Dispenser, the plates were incubated at room temperature for 2 hours, and fluorescence intensity was measured by an Envision plate reader.
For cell viability readout that measures cytotoxicity, 4 ul/well of CellTiter-Glo reagent was added into the assay plates using a Flying Reagent Dispenser. After 30 min incubation at room temperature, the luminescence intensity in the plates was measured using a ViewLux plate reader.
% is set by controls: 0 for no effect and ±100 for the full control effect; potency is the fitted concentration of half-maximal effect.

Row | SMILES | activity change, negative = cytotoxicity | Potency
1 | Cc1c(Cl)cccc1[N+](=O)[O-] | 12.2% (inactive) | 
2 | CCOCCn1c(N2CCCN(C)CC2)nc2ccccc21 | 16.5% (inactive) | 
3 | CCCC(=O)OCc1ccccc1 | 18.4% (inactive) | 
4 | C[C@H](CN1CCCC1)C(=O)c1ccc(C(F)(F)F)cc1 | -7.32% (inactive) | 
5 | CC(C)(Cc1c[nH]c2ccccc12)NCC(O)COc1ccccc1C#N (stereo not given) | -13% (inactive) | 
6 | CCCCC(CC)COCCC#N (stereo not given) | 15.4% (inactive) | 
7 | CCc1c(C)[nH]c2c1C(=O)C(CN1CCOCC1)CC2 (stereo not given) | 20.9% [at 39.1 µM] (inactive) | 
8 | CCC1=C(C)CN(C(=O)NCCc2ccc(S(=O)(=O)NC(=O)NC3CCC(C)CC3)cc2)C1=O (stereo not given) | -11.5% (inactive) | 
9 | Cc1c(N=C=O)cccc1N=C=O | 20.2% [at 95.3 µM] (inactive) | 
10 | Clc1ccccc1-c1nc(-c2ccncc2)no1 | -14% (inactive) | 
11 | CC[C@H](NC(C)C)[C@H](O)c1ccc(O)c2[nH]c(=O)ccc12 | 13.9% (inactive) | 
12 | CC(C)Cc1nccs1 | 16.2% [at 95.3 µM] (inactive) | 
13 | O=C(O)c1ccncc1 | -18.6% [at 95.3 µM] (inactive) | 
14 | CCCC1CCCC(=O)O1 (stereo not given) | -12.8% (inactive) | 
15 | Sc1nc(S)nc(S)n1 | 15.9% (inactive) | 
16 | CCCCCCCCCCCCN1CCOCC1 | 10.2% (inactive) | 
17 | CCc1ccc(C(=O)C(C)CN2CCCCC2)cc1 (stereo not given) | -8.07% (inactive) | 
18 | CCCCCCCCCCCCCCCCCCCl | -0.103% [at 8.08 µM] (inactive) | 
19 | C=CC(C)(O)CC/C=C(/C)CCC=C(C)C (stereo not given) | 19.2% (inactive) | 
20 | CO[C@@H]1COCC[C@@H]1N[C@@H]1CC[C@@](C(=O)N2CCc3ncc(C(F)(F)F)cc3C2)(C(C)C)C1 | 19.6% (inactive) | 

Row | SMILES | activity change, negative = cytotoxicity | Potency
21 | Cc1ccc(S(=O)(=O)NC(=O)NC2CCCC2)cc1 | -11.8% (inactive) | 
22 | CCC[Si](OC)(OC)OC | -18% (inactive) | 
23 | C[C@@H](O)[C@H]1C(=O)N2C(C(=O)O)=C(S[C@@H]3CN[C@H](CNS(N)(=O)=O)C3)[C@H](C)[C@H]12 | 15.8% (inactive) | 
24 | O=c1c2ccccc2oc2ccccc12 | -12.1% (inactive) | 
25 | CC(=O)Nc1ccn(C2COC(COC(=O)c3ccccc3)O2)c(=O)n1 (stereo not given) | 18.2% (inactive) | 
26 | O=Cc1ccc([N+](=O)[O-])cc1 | -9.27% [at 95.3 µM] (inactive) | 
27 | OCC(O)c1ccccc1 (stereo not given) | 19.2% (inactive) | 
28 | NCCOCCOCCN | -8.89% (inactive) | 
29 | CCC(=O)O[C@@H]1C[C@H]2CC[C@]1(C)C2(C)C | 9.05% (inactive) | 
30 | c1ccc(-c2ccc(-c3ccccc3)cc2)cc1 | 10.7% [at 39.1 µM] (inactive) | 
31 | CCOC(=O)CC(O)(CC(=O)OCC)C(=O)OCC | 19% (inactive) | 
32 | O=[N+]([O-])c1ccc(Cl)cc1Cl | -5.44% (inactive) | 
33 | CC(C)C[C@H](NC(=O)[C@H](Cc1ccccc1)NC(=O)c1cnccn1)B(O)O |  | 376 nM (active) and 211 nM (active)
34 | Cc1c(-c2cccnc2)c2ccccc2n1CCCCC(=O)O | 18.9% (inactive) | 
35 | OCCc1ccncc1 | 17.5% (inactive) | 
36 | COc1cc(CNC(=O)CCCC/C=C/C(C)C)ccc1O |  | inactive
37 | Nc1ccc(F)cc1F | 8.14% [at 95.3 µM] (inactive) | 
38 | CCCCCCCCNC | 12.3% (inactive) | 
39 | C/C=C1\[C@H]2C=C(C)C[C@]1(N)c1ccc(=O)[nH]c1C2 | -15.4% (inactive) | 
40 | CC(C)CCCCCCCOC(=O)c1ccc(C(=O)OCCCCCCCC(C)C)c(C(=O)OCCCCCCCC(C)C)c1 | -12.5% (inactive) | 

— PubChem BioAssay (Tox21)
